Source: PubChem
This is a sample that favours compounds with a hit; in the whole collection about 1.1% have one here.
GLS inh: glutaminase GLS (human) inhibition. 410,000 compounds, 0.21% hits. O94925. Potency, µM (highest dose often 45.5 µM), for the others: at the top dose activity change, negative = inhibition, actives largely listed as inhibitors. GLS enzymatic activity, qHTS titration
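Human kidney-isoform GLS in 45 mM KH2PO4 pH 8.2, 0.02% Tween-20, with compound, started with 1mM L-Glutamine (added stock). Glutamate oxidase/HRP/Amplex red coupled fluorescence read at start and after 30 min at RT.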
VDR inhibitor: inhibitors of human vitamin D receptor; 400,000 compounds, 0.93% hits; Potency, µM, for the others: max response, negative = inhibition, usual class: inhibitors; P11473; AID 504847; VDR-SRC2-3 peptide fluorescence polarization, 2 h
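Inhibition of the VDR/SRC2-3 peptide interaction is quantified by fluorescence polarization. Compounds (23 nl, pintool) incubate with the reagents for 2 hours at ambient room temperature.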
Pin1 inhibitor: blocks the human prolyl isomerase Pin1. Q13526. Pin1 FP peptide displacement, HiFluor488, 10 min. 390,000 compounds, 0.009% hits. Potency, µM (series often up to 115 µM), without a hit: top-dose activity, negative = inhibition, hits mostly inhibitors; active = well fitted inhibition curve with a large enough effect in the polarisation, with a control signal flat, not every such curve was filed as active; inconclusive = small, poorly fitted or top-dose-only effect, or effect the other way, or a change in a side signal; inactive = no such curve, though single readings can be large or run the other way; the % refers to the polarisation
Target sequence (Q13526 whole entry, looked up): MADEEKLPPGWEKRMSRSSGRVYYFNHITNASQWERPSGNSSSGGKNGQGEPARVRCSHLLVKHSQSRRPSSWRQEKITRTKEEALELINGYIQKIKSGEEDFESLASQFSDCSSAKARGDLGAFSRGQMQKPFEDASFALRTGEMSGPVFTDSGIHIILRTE
Tb PGK inh: inhibitors of T. brucei phosphoglycerate kinase. AID 602233. 380,000 compounds, 0.043% hits. Potency, µM (titrated, usually from 57.5 µM), for the others: at the top dose activity change, negative = inhibition, most hits filed as inhibitors. PGK/GAPDH coupled, Kinase-Glo luminescence, 60 min; note: nearly all actives have a fitted effect of over 60% in size
Target sequence (P07378 whole entry, looked up): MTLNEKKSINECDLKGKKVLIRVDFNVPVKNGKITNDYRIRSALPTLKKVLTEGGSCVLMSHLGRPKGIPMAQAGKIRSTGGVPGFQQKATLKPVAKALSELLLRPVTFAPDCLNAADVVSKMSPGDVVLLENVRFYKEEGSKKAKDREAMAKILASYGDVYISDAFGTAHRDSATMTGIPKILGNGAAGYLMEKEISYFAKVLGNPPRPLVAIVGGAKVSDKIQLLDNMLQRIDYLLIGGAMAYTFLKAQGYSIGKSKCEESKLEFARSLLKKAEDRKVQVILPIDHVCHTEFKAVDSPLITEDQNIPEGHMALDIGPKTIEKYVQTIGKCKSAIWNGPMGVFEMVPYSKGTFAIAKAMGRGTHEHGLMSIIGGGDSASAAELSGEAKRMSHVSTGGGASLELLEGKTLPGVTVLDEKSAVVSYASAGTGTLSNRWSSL
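Recombinant glycosomal PGK reaction used 1,3-bisphosphoglycerate generated in-well by GAPDH (100nM final) in 100mM TEA pH 7.6, 5mM MgCl2, 0.01% Tween-20. After 60 minutes at room temperature, ATP was read by Kinase-Glo Plus luminescence end-point.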
Tb PFK block: blocks T. brucei phosphofructokinase; T. brucei PFK, ADP-Glo luminescence; Potency, µM (series often up to 57.5 µM), inactives show at the top dose activity, negative = inhibition, most hits filed as inhibitors; 330,000 compounds, 0.17% hits; AID 485367;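 note: 0% = uninhibited 1x PFK enzyme wells and -100% = no-enzyme wells; nearly all actives have a fitted effect of over 60% in size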
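Activity is normalized to no-enzyme wells (full inhibition) and 1.25 nM enzyme wells (no inhibition). Reaction: 0.5 mM F6P, 0.1 mM ATP, 45 min RT, ADP-Glo luminescence; concentration-response curves fitted and classed by quality.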
* = called active by the depositor; i = inactive; ? = inconclusive; . = not tested or not shown; ! = not confirmed by another sample; [ ] = remark or other dose. Unless noted, calls come from the whole dose curve; as a rule, active = well fitted curve in the direction sought with a large enough effect; inconclusive = small, poorly fitted or top-dose-only effect, or another doubt; inactive = no such curve, though single readings can be large; an effect the other way counts as inactive or inconclusive. Unless noted, % is set by controls: 0 for no effect and ±100 for the full control effect; potency is the fitted concentration of half-maximal effect.

SMILES | GLS inh | VDR inhibitor | Pin1 inhibitor | Tb PGK inh | Tb PFK block
CC1(C)Cc2c(C#N)c(N3CCOCC3)nc(-c3ccccc3)c2CO1 | 3% | -14% | -1% | 4% | -5%
Cc1ccc(N2NC(=O)/C(=C/c3ccc(-c4ccc(Cl)c(C(=O)O)c4)o3)C2=O)cc1 | ? | ? | ? | -15% | ?
Cc1ccc(Cn2c(C(=O)O)c(CNCc3ccc(OC(C)C)cc3)c3ccc(C)cc32)cc1 | 6% | -1% | 26% | 4% | .
COc1ccc(CNc2ncnc3ccc(-c4ccoc4)cc23)c(OC)c1 | . | 40µM* | . | . | .
CC/C=C\C/C=C\C/C=C\C/C=C\C/C=C\CCCC(=O)O | 32µM* | 40µM*! | . | . | .
C=CCN1C(=O)C(C)(C)Nc2ccccc21 | 8% | 6% | -1% | -9% | 16%
O=C(CSc1c2c(nc3cc(Cl)ccc13)CCCC2)NCCN1CCOCC1 | 0% | ? | -2% | -9% | -1%
C=C1C(=O)O[C@@H]2[C@@H]1CC/C(C)=C\CC[C@@]1(C)O[C@H]21 | -2% | ? | . | . | .
Cn1c(N2CCC(C(N)=O)CC2)nc2c1c(=O)n(Cc1ccc(Br)cc1)c(=O)n2C | 13µM* | -17% | -1% | -5% | .
O=C1COc2cc(S(=O)(=O)CCC(=O)N3CCN(c4cccc(Cl)c4)CC3)c(Cl)cc2N1 | 4% | -6% | ? | -2% | .
COc1ccc(CNC(=O)c2nn(-c3ccccc3C)nc2CO)cc1 | 3% | -5% | 4% | 9% | .
C=CS(=O)(=O)c1ccc(Oc2ccc(S(=O)(=O)C=C)cc2)cc1 | 20% | 45µM* | 22% | i | -24%
CCOc1cc(CNc2ccc(O)cc2)ccc1OCc1ccc(Cl)cc1Cl | -12% | 32µM* | -16% | -30% | -9%
C=CCN1C(=O)/C(=c2\sc3nc(=O)c(Cc4ccc(OC)c(OC)c4)nn3c2=O)c2ccccc21 | -1% | 40µM* | . | -4% | -1%
Cc1cccc(N2CCN(Cc3nnc(-c4ccc5c(c4)OCO5)o3)CC2)c1C | 0% | -11% | 11% | -6% | .
C/C(=C(/CCO)SSC[C@@H]1CCCO1)N(C=O)Cc1cnc(C)nc1N | -1% | 14µM* | . | . | .
CC(C)(C)N(NS(=O)(=O)c1ccc(F)cc1)c1ccccc1 | -20% | 45µM* | 11% | -1% | -17%
O=C(/C=C/c1ccccc1O)c1ccccc1 | -2% | 28µM* | -3% | i | .
CN(C)C(=O)C1CCN(c2nc(-c3ccc(Br)cc3)cs2)CC1 | . | . | -6% | . | .
CC1(C)Cc2c(cnn2-c2ccc(F)cc2)C(NC(=O)C2=NNC(=O)CC2)C1 (stereo unspecified) | 16µM* | ? | -7% | -4% | -4%
O=[N+]([O-])c1c(Nc2ccccc2O)ccc2nonc12 | 0% | -8% | -4% | -9% | 0%
CN(C(=O)C1CCC(=O)N(C2CC2)C1)C1CCCCC1 (stereo unspecified) | -10% | 2% | -1% | i | -10%
Cc1cccc(NC(=O)NNS(=O)(=O)c2ccc(F)cc2)c1 | 17% | -3% | -4% | -6% | -4%
CC(=O)Nc1ccc(NC(=O)CCc2nc3cccnc3n2Cc2cccs2)cc1 | -1% | -15% | ? | i | .
CCC(CC)c1nnc(NC(=O)COc2ccc3c(c2)OCO3)s1 | -24% | 79µM* | 2% | -10% | -18%
SMILES | GLS inh | VDR inhibitor | Pin1 inhibitor | Tb PGK inh | Tb PFK block
Cc1cc(=O)[nH]c(N/N=C/c2ccc(O)c(O)c2)n1 | 13µM* | 1% | 1% | 5% | -24%
O=C1C=CC(=O)N1c1ccc(O)cc1 | 20% | 25µM* | 6% | 0% | -11%
CC(C)N(C(=O)Nc1ccc2nsnc2c1)C(C)C | -23% | 14µM* | . | -26% | -31%
CC(=O)Oc1ccc2occ(/C=N/c3cc(=O)[nH]c(=S)[nH]3)c(=O)c2c1 | 3% | 28µM* | ? | -4% | -20%
Cc1ccc(S(=O)(=O)/N=C2/NC(=O)/C(=C\c3cc(Br)cc(Br)c3O)S2)cc1 | ? | 50µM* | ? | ? | ?
Cc1ccc2sc(NNC(=O)c3cc(=O)c4ccccc4o3)nc2c1C | 29% | 7.9µM* | 26% | -2% | -25%
O=C(COC(=O)c1cc(NS(=O)(=O)c2cccs2)ccc1O)Nc1cc(Cl)ccc1Cl | 9% | 7% | 12% | -5% | 2%
O=C1N=c2ccccc2=C1c1c(O)[nH]c2c(C(F)(F)F)cccc12 | ? | 35µM* | -4% | -9% | 2%
CCCCn1c(NC(C)=O)c(C#N)c2nc3ccccc3nc21 | 0% | ? | 10% | -7% | 10%
Cc1ccc(Sc2c(C)nn(-c3ccccc3)c2OC(=O)C(C)(C)C)cc1 | 19% | ? | -3% | i | .
CN(CC(=O)N/N=C/c1ccc(F)cc1)S(=O)(=O)c1ccccc1 | -2% | . | . | 0% | .
CC1(C)Cc2c(cnn2-c2ccc(F)cc2)C(NC(=O)c2ccco2)C1 (stereo unspecified) | -16% | -19% | -1% | i | -3%
c1coc(-c2nnc(-c3ccco3)nn2)c1 | 7.9µM* | 89µM* | ? | ? | -25%
Cc1cc(C)n(CC(=O)N2c3ccccc3Sc3ccc(C(F)(F)F)cc32)n1 | 1% | -7% | -3% | 11% | -1%
CCOCCCNC(=O)c1cnc2sc(N3CCCCCC3)nn2c1=O | -5% | 4% | 1% | i | .
CSc1ccc(CCNC(=O)Cn2c(C)c3cnn(-c4ccccc4)c(=O)c3c2C)cc1 | -3% | 6% | 12% | 3% | .
Nc1ccc(OC(=O)Nc2ccc(O)cc2)cc1 | 14µM* | -3% | -1% | -2% | -10%
COc1ccc(-c2nc3c4ccccc4n(CC(=O)N4CCN(c5ccccc5F)CC4)c(=O)n3n2)cc1 | 1% | 7% | -3% | 5% | .
OCC1OC([S-])[C@H](O)C(O)C1O.[Au+] (stereo partly specified) | 11µM* | ? | . | . | .
COc1ccc(S(=O)(=O)NCCc2cn3nc(C)c(C)nc3n2)cc1 | 4% | -5% | 11% | -6% | 2%
